This note sets out measurements from PubChem BioAssay AID2232 (The Scripps Research Institute Molecular Screening Center, 2010).

Structures are written as SMILES. The whole screen tested about 1,100 compounds, of which about 790 (72%) were called active. So high a share suggests a set chosen from earlier hits. A selection follows. Unmarked numbers belong to inactive results.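 How the source made its calls: active means mean inhibition across replicates above the hit cutoff set in the primary screen (cut at about 26% in these data); inactive means the rest.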

Acyl-protein thioesterase 2 (Homo sapiens), sequence (O95372 whole entry, looked up): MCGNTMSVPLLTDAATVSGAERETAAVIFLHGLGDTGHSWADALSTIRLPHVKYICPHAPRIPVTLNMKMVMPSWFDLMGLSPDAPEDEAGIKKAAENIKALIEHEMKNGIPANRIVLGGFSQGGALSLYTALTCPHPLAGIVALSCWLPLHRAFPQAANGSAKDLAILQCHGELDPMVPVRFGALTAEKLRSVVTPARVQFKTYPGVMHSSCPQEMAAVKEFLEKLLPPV

The test has as its target Acyl-protein thioesterase 2 (Homo sapiens) (UniProt O95372). The test is described as follows: inhibition of human lysophospholipase 2 – biochemical, fluorescence polarization, FP-Rh probe ABPP, counter-screen for PME1 inhibitor project, confirmation (AID 2232).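 Further: blocked labeling of the enzyme by serine hydrolase FP-Rh probe lowers polarization; 0% = enzyme with DMSO and 100% = wells lacking LYPLA2.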 The conditions noted are these: recombinant LYPLA2, FP-Rh probe fluorescence polarization; at 5.9 µM; stronger effect = higher value. On the technique in general: Polarisation of emitted light reports the rotation of a fluorescent probe.
Broadly, the inhibition is the drop in the measured response relative to a control, in per cent. As for `Cc1c(C)c2ccc(OCC(=O)N3CCN(c4cccc(Cl)c4)CC3)cc2oc1=O`, the inhibition is 45.7% (active).

As for `COc1ccc(N2CC(C(=O)NCCN3C(=O)S/C(=C\c4cccnc4)C3=O)CC2=O)c(OC)c1` (stereo not drawn), the inhibition was 6.43%.

Regarding `Cc1cccc(OCC(O)CN2CCN(CCN3C(=O)c4cccc5cccc(c45)C3=O)CC2)c1C` (stereo not drawn), the inhibition was 42.9% (active).

With `CSc1cccc(NC(=O)CN2C(=O)COc3ccc(S(=O)(=O)N4CCOCC4)cc32)c1`, the inhibition is 33.8% (active).

For `O=C(Nc1ccc(N2CCN(C(=O)c3cccs3)CC2)cc1)c1cccnc1Cl`, the inhibition is 37.2% (active).

Turning to `CCOc1ccc(C(=O)NC(=S)Nc2ccc(N3CCOCC3)c(Cl)c2)cc1[N+](=O)[O-]`, the inhibition was 21.8%.

Consider `O=C(CC1SC(N2CCCC2)=NC1=O)Nc1ccc(C(=O)NCCc2ccc(F)cc2)cc1` (stereo not drawn), for which the inhibition was 43.7% (active).

On to `COCCOC(=O)c1sc(=S)n(CCOC)c1N`, for which the inhibition is 21.3%.

Regarding `CC(=O)c1ccc(N2CCN(C(=O)C3CCN(S(=O)(=O)c4ccc5c(c4)CC(C)N5C(=O)C4CC4)CC3)CC2)cc1` (stereo not drawn), the inhibition was 72% (active).

Turning to `COc1ccc(C(C#N)Nc2ccc(C)cc2)cc1` (stereo not drawn), the inhibition is 3.09%.

On to `Cc1nc([N+](=O)[O-])cn1CC(=O)Nc1ccc(Cl)cc1`, for which the inhibition was 34.4% (active).

Consider `COc1ccccc1C(=O)NC(CCSC)C(=O)N1CCN(C/C=C/c2ccccc2)CC1` (stereo not drawn), for which the inhibition is 31.7% (active).

Consider `Cc1nn(Cc2ccccc2)c(C)c1CNC(=O)c1ccc(F)c(S(=O)(=O)N2CCOCC2)c1`, for which the inhibition was -0.54%.

Regarding `CCC(=O)c1ccc(OCC(O)CN2CCN(c3cccc(C(F)(F)F)c3)CC2)cc1` (stereo not drawn), the inhibition was 62.3% (active).

Consider `O=C1C2CCCN2C(=O)N1CCCCN1CCN(c2cccc(C(F)(F)F)c2)CC1` (stereo not drawn), for which the inhibition was 55.6% (active).

Take `CCN(CC)C(=O)CC1(c2ccccc2OC)CCOC(C(C)C)C1` (stereo not drawn): the inhibition was 4.28%.

`O=C(COc1ccc(Cl)cc1)N1CCN(c2cccc(C(F)(F)F)c2)CC1`: the inhibition was 63.1% (active).

Turning to `CN(CCc1ccccn1)C(=O)c1ccc(OC2CCN(CCc3ccccc3)CC2)cc1`, the inhibition was 21.1%.

In the case of `CC(=O)N1c2ccc(S(=O)(=O)N3CCC(C(=O)N4CCN(c5ccccc5)CC4)CC3)cc2CC1C` (stereo not drawn), the inhibition was 47.4% (active).

On to `CCOC(=O)c1cc2cc(-c3c(C(=O)OCC)oc4cc(O)cc(O)c4c3=O)ccc2o1`, for which the inhibition is 36.7% (active).

For `CCCCCC1CCC(c2nnc(SCC(C)=O)o2)CC1` (stereo not drawn), the inhibition was 37.8% (active).

Consider `Cc1nc([N+](=O)[O-])cn1CC(=O)Nc1ccc2c(c1)OCO2`, for which the inhibition was 26.8% (active).

As to `COc1ccc(-c2nc(CS(=O)CC(=O)NCc3ccccn3)c(C)o2)cc1` (stereo not drawn), the inhibition was 9.85%.

Take `CCc1ccc(NC(=O)c2ccc(Cn3cc([N+](=O)[O-])cn3)cc2)cc1`: the inhibition is 19.7%.

For `CCC(=C/c1sc2ccc3ccccc3c2[n+]1C)/C=C1\Sc2ccc3ccccc3c2N1C`, the inhibition is 0.49%.

Take `CCC(CC)COC(=O)C1=C(C)NC(=O)NC1c1ccc([N+](=O)[O-])cc1` (stereo not drawn): the inhibition was 48.5% (active).

Regarding `Cc1ccc(N2CCN(C3=NC(=O)/C(=C\c4cccs4)S3)CC2)cc1`, the inhibition was 56.2% (active).

In the case of `N#Cc1cc([N+](=O)[O-])ccc1Oc1cccc(/C=N/NC(=O)c2ccc(Cl)cc2)c1`, the inhibition was 15.7%.

With `O=C(c1cc(-c2ccc(Cl)cc2)on1)N1CCN(c2ccccc2)CC1`, the inhibition was 2.82%.

Consider `O=C(Cc1ccc(-n2c(=O)[nH]c3ccccc3c2=O)cc1)N1CCN(c2cccc(Cl)c2)CC1`, for which the inhibition is 48.3% (active).

`CCCCCCOc1ccc(OC(=O)c2cccnc2)cc1`: the inhibition was 59.1% (active).

Turning to `COc1ccc(N2CCN(C(=O)c3ccc(N4CCCCS4(=O)=O)cc3)CC2)cc1`, the inhibition is 56.2% (active).

Turning to `Cc1cc(OCCCN2CCN(Cc3ccccc3)CC2)ccc1[N+](=O)[O-]`, the inhibition was 40.4% (active).

Turning to `Cc1ccc(/C=N/NC(=O)C(NC(=O)c2ccccc2)c2n[nH]c(=O)c3ccccc23)cc1` (stereo not drawn), the inhibition is 56.2% (active).

On to `O=C(Nc1ccc(N2CCN(C(=O)c3ccccc3)CC2)c(Cl)c1)c1cccnc1`, for which the inhibition was 27% (active).

`O=C(CCCN1C(=O)c2cccc3cccc(c23)C1=O)N1CCN(Cc2ccc3c(c2)OCO3)CC1`: the inhibition is 55.4% (active).

Consider `Nc1[nH][nH]c(=O)c1N=Nc1ccc2c(c1)OCO2`, for which the inhibition was 1.18%.

Regarding `O=C(COc1ccc(NC(=O)c2ccccc2[N+](=O)[O-])cc1)c1ccc(F)cc1`, the inhibition is 34.8% (active).

Regarding `Cc1cc(C)c(C#N)c(SCc2[nH]nc3c2C(c2ccccc2)C(C#N)=C(N)O3)n1` (stereo not drawn), the inhibition was 48.2% (active).

For `COc1ccc(CCNc2nc(-c3cccc(NC(C)=O)c3)cs2)cc1OC`, the inhibition is 3.07%.

As to `O=[N+]([O-])c1ccc(N2CCN(CC(O)COc3ccccc3)CC2)cc1` (stereo not drawn), the inhibition is 29.1% (active).

Regarding `O=C(c1ccco1)N1CCN(C(=S)Nc2cc(F)cc(F)c2)CC1`, the inhibition was 44.1% (active).

Take `O=C(CCCN1C(=O)CSc2ncccc21)N1CCN(c2cccc(C(F)(F)F)c2)CC1`: the inhibition was 60.9% (active).

For the molecule `N#Cc1ccc(C2=CC(=O)C[C@H](c3ccc(Cl)cc3)C2)cc1`, the inhibition is 42% (active).

In the case of `Cc1nn2c(=O)cc(COC(=O)c3ccc(NC(=O)C(C)(C)C)cc3)nc2s1`, the inhibition was 27.5% (active).

Regarding `O=[N+]([O-])c1ccc(Oc2ccc(F)cc2Br)c2ccncc12`, the inhibition is 33.5% (active).

As for `CCN(CC)c1ccc(C(=O)NNC(=O)CCc2nc3ccccc3c(=O)[nH]2)cc1`, the inhibition was 1.17%.

With `Cc1ccc(C(c2sc3nc(C)nn3c2O)N2CCN(c3ccc(F)cc3)CC2)cc1` (stereo not drawn), the inhibition is 30% (active).
